# Assay outcomes (PubChem)
# TRb-SRC2 inh: qHTS for Inhibitors of the Interaction of Thyroid Hormone Receptor and Steroid Receptor Coregulator 2; hit rate 0.065% among 280,000; TRbeta-SRC2 peptide binding, fluorescence polarization; receptor liganded with 1 µM T3; Thyroid hormone receptor beta (Homo sapiens), P10828; Potency, µM (titrated, usually from 106 µM), inactives show at the top dose activity change, negative = inhibition, usual class: inhibitors;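 further: plate controls were bound peptide for no effect and peptide without receptor for full effect; nearly all actives have a fitted effect of over 50% in size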
#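 Polarization signal, normalized between peptide-alone and full complex controls, measured compound effects on T3-liganded human TRb LBD (0.6 uM) binding 20 nM Texas Red SRC2 peptide after 5 hr.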
# RECQ1 inh-1: qHTS Assay for Inhibitors of RecQ-Like Dna Helicase 1 (RECQ1) | RECQ1 DNA unwinding, red fluorescence kinetic read | ATP-dependent DNA helicase Q1 (Homo sapiens), P46063 | AID 2549, 2010 | hit rate 0.54% among 240,000 | Potency, µM (highest dose often 57.3 µM), for inactives: at the highest dose activity, negative = inhibition, actives largely listed as inhibitors;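 further: plate controls were vehicle for no effect and no enzyme for full effect; nearly all actives have a fitted effect of over 30% in size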
# Target sequence (P46063 whole entry, looked up): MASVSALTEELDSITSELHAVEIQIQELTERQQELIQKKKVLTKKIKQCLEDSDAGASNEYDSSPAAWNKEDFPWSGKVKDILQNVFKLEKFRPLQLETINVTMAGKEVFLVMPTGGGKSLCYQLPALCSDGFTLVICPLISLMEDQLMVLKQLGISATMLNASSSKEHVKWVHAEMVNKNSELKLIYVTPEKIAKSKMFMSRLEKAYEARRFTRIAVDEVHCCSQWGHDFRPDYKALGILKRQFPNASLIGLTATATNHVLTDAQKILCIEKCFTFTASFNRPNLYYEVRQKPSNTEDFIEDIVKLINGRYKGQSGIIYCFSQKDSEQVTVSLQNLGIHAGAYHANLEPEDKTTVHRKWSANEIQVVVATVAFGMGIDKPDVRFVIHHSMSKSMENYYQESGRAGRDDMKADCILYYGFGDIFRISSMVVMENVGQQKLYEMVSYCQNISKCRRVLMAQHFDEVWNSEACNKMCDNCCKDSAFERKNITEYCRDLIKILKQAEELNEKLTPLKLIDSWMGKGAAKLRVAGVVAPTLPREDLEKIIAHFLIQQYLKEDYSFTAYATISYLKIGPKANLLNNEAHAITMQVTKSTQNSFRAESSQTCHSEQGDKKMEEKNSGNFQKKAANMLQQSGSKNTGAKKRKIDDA
#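 RECQ1T1 50 nM; forked duplex (20 bp + 30-nt ss tails) 200 nM, ATP 2 mM final; pH 8.0, 2 mM MgCl2, 2.5 ug/ml poly(dI-dC); 15 min compound preincubation; discontinuous kinetic read over 2 h at RT.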
# TR SRC2 fluor cs: Total Fluorescence Counterscreen for Inhibitors of the Interaction of Thyroid Hormone Receptor and Steroid Receptor Coregulator 2; AID 1479, 2009; TRb/SRC2 Texas Red total fluorescence interference; Potency, µM (highest dose often 106 µM), without a hit: top-dose fluorescence change, negative = quenching; hit rate 0.29% among 280,000; active means well fitted curve in either direction with a large enough effect; inconclusive means small, poorly fitted or top-dose-only effect
#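 Flags fluorescent or light-absorbing compounds by total fluorescence, S + 2P, at 555 nm excitation and 632 nm emission. Mixture: 20 nM Texas Red SRC2 peptide, 0.6 uM human TRb LBD, 1 uM T3, 5% DMSO; compound exposure 5 h at ambient temperature.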
# WRN helicase inh: qHTS for Inhibitors of WRN Helicase | Bifunctional 3'-5' exonuclease/ATP-dependent helicase WRN (Homo sapiens), Q14191 | WRN helicase unwinding, fluorescent forked duplex, kinetic | Potency, µM (titrated, usually from 114 µM), inactives show top-dose activity change, negative = inhibition, hits mostly inhibitors | hit rate 0.46% among 360,000; further: nearly all actives have a fitted effect of over 55% in size
#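 WRN at 20 nM final preincubated with compound 15 min at room temperature; reaction started with 100 nM fluorophore/quencher forked duplex oligonucleotide and 2 mM ATP final. Unwinding followed kinetically by red fluorescence (ex 525, em 598 nm).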
# BLM inh: qHTS Assay for Inhibitors of Bloom's syndrome helicase (BLM) | recombinant BLM DNA unwinding, fluorescence dequenching | hit rate 0.2% among 350,000 | Potency, µM (doses to about 56.1 µM), for the others: at the highest dose activity change, negative = inhibition, actives largely listed as inhibitors | AID 2528, 2010 | RecQ-like DNA helicase BLM (Homo sapiens), P54132;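 further: plate controls were vehicle for no effect and no enzyme for full effect; nearly all actives have a fitted effect of over 35% in size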
# APEX1 inh: qHTS Assay for Inhibitors of the Human Apurinic/apyrimidinic Endonuclease 1 (APE1). DNA repair nuclease/redox regulator APEX1 (Homo sapiens), P27695. recombinant APE1, TAMRA/BHQ-2 abasic DNA cleavage fluorescence. Potency, µM (titrated, usually from 65.8 µM), for the others: at the highest dose activity change, negative = inhibition, hits mostly inhibitors. hit rate 0.35% among 350,000;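 further: plate controls were vehicle for no effect and reference inhibitor for full effect; nearly all actives have a fitted effect of over 55% in size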
#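 Readout is kinetic fluorescence (ex 525, em 598 nm) from cleavage of 50 nM TAMRA/BHQ-2 THF abasic duplex by 0.75 nM APE1, compound added 15 min beforehand at RT.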
# RECQ1 conf: Confirmation qHTS Assay for Inhibitors of RecQ-Like Dna Helicase 1 (RECQ1). hit rate 28% among 610. Potency, µM (titrated, usually from 229 µM), inactives show at the top dose activity change, negative = inhibition, usual class: inhibitors. shares compounds with RECQ1 inh-1. RECQ1 helicase DNA unwinding, fluorescence; further: nearly all actives have a fitted effect of over 45% in size
# ADP FP counter: Counterscreen for RECQ1 Inhibitors: ADP Fluorescence Polarization Displacement Assay. shares compounds with RECQ1 inh-1. AID 2711, 2010. ADP fluorescence polarization displacement counterscreen. Potency, µM (top dose mostly 228 µM), without a hit: at the top dose activity change, negative = inhibition, usual class: inhibitors. hit rate 27% among 530; further: nearly all actives have a fitted effect of over 45% in size
# RECQ1 inh-2: Confirmation qHTS Assay for Inhibitors of RecQ-Like Dna Helicase 1 (RECQ1) - Round 2 Cherry Picks. hit rate 15% among 1,100. Potency, µM (series often up to 119 µM), without a hit: at the highest dose activity, negative = inhibition, actives largely listed as inhibitors. shares compounds with RECQ1 inh-1. recombinant RECQ1 DNA unwinding, red fluorescence. AID 504841, 2011; further: nearly all actives have a fitted effect of over 50% in size
# Starred values were filed as active, the others as inactive; i = inactive; ? = inconclusive; . = no result shown; [ ] = dose if it differs, or a comment. A selection: hits, their analogues and other compounds. The true share with any hit is near 0.91%. Unless noted, the call rests on the fitted dose curve; in most records, active means well fitted curve in the direction sought with a large enough effect; inconclusive means small, poorly fitted or top-dose-only effect, or another doubt; inactive means no such curve, though single readings can be large; an effect the other way counts as inactive or inconclusive. Unless noted, on the % scale 0 is the no-effect control and ±100 the full control effect; potency means the concentration at half of the fitted maximal effect.
SMILES,TRb-SRC2 inh,RECQ1 inh-1,TR SRC2 fluor cs,WRN helicase inh,BLM inh,APEX1 inh,RECQ1 inh-2,others
CC(C)C[C@H](NC(=O)c1nc[nH]c1C(=O)N[C@@H](CCCCNC(=O)OC(C)(C)C)C(=O)OC(C)(C)C)C(=O)OCc1ccccc1,.,.,.,-12%,-13%,4%,.,
CCc1nn(CC(=O)NCCc2ccc(OC)c(OC)c2)c(=O)c2cc3occc3n12,-5%,.,-3%,.,2%,.,.,
Cc1ccc(N2CC(C(=O)Nc3ccc(S(=O)(=O)NCC4CCCO4)cc3)CC2=O)cc1C (stereo unspecified),.,.,.,-2%,-6%,13%,.,
Cc1nc2nc(-c3ccccc3)cc(=O)n2[nH]1,-7%,-1%,-3%,7%,2%,0%,.,
COCCn1c(C)cc(C(=O)COC(=O)c2cc3c(s2)CCC3)c1C,-3%,?,-5%,?,-25%,13µM*,?,
COc1ccccc1NC(=O)C12CC3CC(C1)CC(c1ccc(C)cc1)(C3)C2,4%,32µM*,1%,5%,-5%,-2%,-14%,
O=C(NCCCCC(NC(=O)c1ccc([N+](=O)[O-])cc1)C(=O)O)c1ccc([N+](=O)[O-])cc1 (stereo unspecified),-2%,i,-2%,7%,0%,3%,.,RECQ1 conf=7%;ADP FP counter=-2%
COc1ccc(CNc2ccccc2)cc1Br,-13%,-20%,1%,-24%,-14%,?,.,
C=CCNc1oc(-c2ccc(F)cc2)nc1C#N,.,.,.,.,.,49%,.,
C=CC(=O)NC(C)(C)CS(=O)(=O)O,3%[201 µM],.,-3%[201 µM],.,.,.,.,
O=C(O)CCC(=O)N1CCc2cc(S(=O)(=O)NC3CCCC3)ccc21,-15%,-8%,0%,1%,-1%,18%,.,RECQ1 conf=10%;ADP FP counter=-3%
CC(C)CCNC(=O)c1cc(-c2ccco2)nc2ccccc12,-5%,i,0%,-2%,0%,-3%,.,
CCCn1cc(S(=O)(=O)c2cccc(Cl)c2)c(=O)c2cc(F)c(N3CCOCC3)cc21,2%,.,12%,.,1%,.,.,
CCCCc1cc(=O)oc2cc(C)c(CN3CCCC3)c(O)c12,0%,13µM*,-11%,50µM*,?,-12%,?,RECQ1 conf=20µM*;ADP FP counter=50µM*
Cc1ccc(C)c(NC(=O)CCC(=O)NN=C2CCCC2)c1,.,.,.,9%,-3%,-18%,.,
Cc1cc(N)c2ccccc2[n+]1CCCCCCCCCC[n+]1c(C)cc(N)c2ccccc21,-1%,?,-7%,.,-27%,?,.,RECQ1 conf=?;ADP FP counter=22µM*
Cc1cccc(N2CCN(C(=O)Cc3ccc(-n4c(=O)[nH]c5ccsc5c4=O)cc3)CC2)c1C,3%,-10%,-2%,-20%,2%,17%,.,RECQ1 conf=-10%;ADP FP counter=21%
Cc1nc(N2CCOCC2)c2c(C(=O)Nc3cccc(C(F)(F)F)c3)c(C)oc2n1,-5%,.,2%,.,-1%,.,.,
C#CCn1c(=NC(=O)c2ccc(S(=O)(=O)N3CCCc4ccccc43)cc2)sc2cc(S(N)(=O)=O)ccc21,5%,0%,1%,?,-4%,2%,.,RECQ1 conf=-7%;ADP FP counter=20%
COc1ccccc1-n1c(SCC(=O)O)nnc1-c1ccc(S(=O)(=O)N2CCCCC2)cc1,-11%,-1%,-1%,-12%,0%,3%,.,RECQ1 conf=3%;ADP FP counter=2%
COc1ccc(-n2c(Cc3cccn3C)nnc2SCC(=O)N2CCCC2)cc1,7%,-2%,-1%,12%,3%,-2%,.,
COc1ccc(-c2nc3cnc(N4CCOCC4)nc3n(-c3ccc(OC)cc3)c2=O)cc1,.,?,.,.,-16%,14µM*,-4%,
Cc1ccc(C(CCN(Cc2ccccc2)C(=O)c2ccco2)c2ccco2)cc1 (stereo unspecified),6%,20µM*,2%,?,?,-12%,?,RECQ1 conf=50µM*;ADP FP counter=24%[91.9 µM]
COc1ccc(C(=O)N(C)c2ccccc2C(=O)NCCc2ccccc2)cc1,.,.,.,2%,-4%,12%,.,
COc1ccc(CCn2c(=S)[nH]c3cc(C(=O)N4CCOCC4)ccc3c2=O)cc1OC,2%,35µM*,-2%,0%,-6%,17%,-48%,
CCCCC1(C)Cc2ccccc2C(=S)N1 (stereo unspecified),-1%,-1%,-1%,-3%,1%,-5%,.,
O=C(Nc1ccc(-n2cc(Br)cn2)cc1)c1ccncc1,.,.,.,-7%,-3%,5%,.,
O=C(CSc1nnc(-c2ccco2)c(-c2ccco2)n1)Nc1ccccc1,-6%,10µM*,45µM*[quencher],35µM*,14µM*,14µM*,-26%,
O=C(CSC(=S)N1CCCC1)c1cc(Br)cc(Br)c1O,17%,32µM*,18%,56µM*,-11%,2%,50µM*,
c1ccc(Cc2nnc3sc(-c4ccco4)nn23)cc1,8%,?,1%,?,-16%,-8%,?,
